The text below walks through data of PubChem BioAssay (NCATS).

Structures are written as SMILES. Inconclusive results are not listed. A number with no mark means an inactive call. The source made the active and inactive calls. Calls follow the shape of the dose curve; as a rule, active = well fitted inhibition curve with a large enough effect; inconclusive = small, poorly fitted or top-dose-only effect; inactive = flat fitted curve, though single readings scatter.
% is scaled to controls: 0 for no effect and ±100 for the full control effect; potency is read from the fitted curve at half-maximal effect.

The test deals with MCC-26. Kind of test: qHTS assay to identify novel small-molecules to repurpose for Merkel cell carcinoma treatment (AID 1296009). Also: nearly all actives have a fitted effect of over 60% in size. Particulars: MCC and control cell lines, CellTiter-Glo viability, 72 h; series mostly up to 46 µM; activity change, negative = cytotoxicity: at the top concentration. An excerpt:
MCC is a rare and aggressive neuroendocrine skin cancer with limited treatment options. Approximately 80% of MCCs have the Merkel cell polyomavirus (MCPyV) DNA integrated into the host genome (virus-positive: VP-MCC) and viral oncogenes drive oncogenesis. The remaining MCCs are virus-negative (VN-MCC) and are caused by UV mutagenesis. To identify novel treatments for VP-MCC and/or VN-MCC we screened three VP-MCC cell lines (WAGA, MKL-1, MKL-2), three VN-MCC cell lines (MCC-13, MCC-26, UISO), and four immortalized, non-transformed control cell lines (HaCaT, HEK293T, CRL7250, NIH-3T3) against ~2,400 compounds in the NCGC Pharmaceutical Collection (NPC) and ~1,900 compounds in the Mechanism Interrogation PlatE (MiPE). Using cell viability as a readout (CellTiter-Glo assay) we found both overlapping and distinct drugs that can be repurposed for the treatment of VP-MCC and VN-MCC.
A high-throughput screen was conducted in 1536-well white flat bottom plates (Corning) on a Kalypsys robotic system. Cell lines WAGA, MKL-1, MKL-2, MCC-13, MCC-26, UISO, HaCaT, HEK293T, CRL7250, and NIH-3T3 were screened against 2 small molecule annotated drug libraries NPC and MIPE in dose response (8 and 11 pt. respectively) measuring cell viability after 72 hours of incubation. […] A 1,536 pintool (Kalypsys) was used to transfer 23 nL of compound in DMSO to the 1,536-well assay plates. After 72 hr incubation at 37 degree celsius, 2.5 uL of CellTiter-Glo (Promega) was dispensed into each well using a BiorapTR. Plates were incubated at room temperature for 10 min, transferred to a ViewLux (PerkinElmer) and the luminescence was recorded using an exposure time of 2 seconds. Relative luminescence units (RLUs) were normalized to in-plate controls (no cells as a positive (cytotoxicity) control, DMSO as negative control) and the normalized data was processed using NCATS in-house software.
For the molecule `CC(C)Oc1cccc(NC(=O)c2ccccc2C(F)(F)F)c1`, the “activity change, negative = cytotoxicity” value was -10.4% [at 92.7 µM].
Still for that read-out and setting: to `Cc1c(C(=O)Nc2cccc(C(F)(F)F)c2)cc(-c2ccccc2)n1CCCN1CCOCC1` belongs -7.13%; to `Clc1ccccc1C(c1ccccc1)(c1ccccc1)n1cccn1`, -5.54%.
The same measure, in the same setting: to `O=[N+]([O-])c1cc([N+](=O)[O-])c2ccccc2c1` belongs 14.8% [at 92.7 µM]; to `CC(=O)OCC1=C(C(=O)O)N2C(=O)[C@@H](N)[C@@H]2SC1`, 1.11%.
The same measure, in the same setting: in the case of `CCCC[N+]1(C)[C@H]2CC(OC(=O)[C@H](CO)c3ccccc3)C[C@H]1[C@H]1O[C@H]12` (stereo not given in full) it was 4.3%; in that of `Cc1ccc(Cl)c(O)c1`, 11.6%.
Regarding `CCOP(=O)(NC(C)C)Oc1ccc(SC)c(C)c1` (stereo not given), the “activity change, negative = cytotoxicity” value is 7.67% [at 92.7 µM].
Consider `CCCCCCCCCCCCCCCC[N+](C)(C)C`, for which the Potency is 26.6 µM (active).
On to `CN[C@@H]1Cc2cccc3[nH]c(=O)n(c23)C1`, for which the “activity change, negative = cytotoxicity” value was -2.08%.
On the same count and under the same terms, to `CCCCCCCCCC(CC)c1ccc(S(=O)(=O)O)cc1` (stereo not given) belongs -2.03% [at 92.7 µM].
On the same count and under the same terms, to `C[C@](O)(COc1ccc(C#N)cc1)C(=O)Nc1ccc(C#N)c(C(F)(F)F)c1` belongs -1.43%.
On the same count and under the same terms, to `CS(=O)(=O)c1ccc(C(=O)C2C(=O)CCCC2=O)c([N+](=O)[O-])c1` belongs 1.58% [at 92.7 µM]; to `Nc1ccc(Cl)cc1`, 11.6% [at 92.7 µM].
Consider `CCC(=O)OC1CCC2C3CCC4=CC(=O)CC[C@@]4(C)C3CC[C@]12C` (stereo not given in full), for which the “activity change, negative = cytotoxicity” value was 10.1%.
For the molecule `CC(C)(C)C(O)C(Oc1ccc(Cl)cc1)n1cncn1` (stereo not given), the “activity change, negative = cytotoxicity” value is -7.4% [at 92.7 µM].
Same read-out and setting: to `COc1ccc2c(c1)CN(C)CC2c1ccc(Cl)c(Cl)c1` (stereo not given) belongs -17.7%.
The same measure, in the same setting: to `COc1ccc(C(=O)c2c(C)n(CCN3CCOCC3)c3cc(I)ccc23)cc1` belongs -13.7%.
For the molecule `CC(C)[C@]12O[C@@H]1[C@@H]1O[C@]13[C@]1(O[C@H]1C[C@@H]1C4=C(CC[C@@]13C)C(=O)OC4)[C@H]2O`, the “activity change, negative = cytotoxicity” value is -74.2%.
Still for that read-out and setting: in the case of `Nc1ccc(Cl)cc1N` it was -4.51% [at 92.7 µM]; in that of `c1ccc2c(CN3CCNCC3)cccc2c1`, -0.608%.
Same read-out and setting: to `CC(=O)N(C)c1cccc(-c2ccnc3c(C(=O)c4cccs4)cnn23)c1` belongs -10.9%.
For `O=C(Nc1ccccc1-c1ccc(Cl)cc1)c1cccnc1Cl`, the “activity change, negative = cytotoxicity” value is 9.01% [at 92.7 µM].
On the same count and under the same terms, in the case of `CO[C@H]1CCC(O[C@H]2C[C@H]([C@]3(C)CC[C@]4(C[C@H](O)[C@@H](C)[C@@H]([C@@H](C)C=C(C)C(=O)[C@H](C)C[C@H](C)C(=O)O)O4)O3)O[C@]3(O[C@@H]([C@H]4O[C@@](O)(CO)[C@H](C)C[C@H]4C)C[C@H]3C)[C@H]2C)O[C@H]1C` (stereo not given in full) it was -26.4%; in that of `C[C@]12CC[C@H]3[C@@H](CCC4=CC(=O)CC[C@@]43C)[C@H]1CC[C@H]2OC(=O)CCC1CCCC1`, -7.31%; in that of `CC(C)[C@H]1C(=O)N[C@H](CO)Cc2c[nH]c3cccc(c23)N1C`, 2.41%.
For `CCc1c(C(=O)C(N)=O)c2c(OCC(=O)O)cccc2n1Cc1ccccc1`, the “activity change, negative = cytotoxicity” value was -1.66%.
Still for that read-out and setting: to `C1=C2CCCN[C@H]2[C@@H]2C[C@H]1[C@@H]1CCCCN1C2` belongs -0.931%; to `C=CC(=O)NCNC(=O)C=C`, 7.18% [at 92.7 µM].
On the same count and under the same terms, in the case of `Fc1cc(Br)ccc1CBr` it was 5.19%.
For the molecule `C[C@@]12OC(=O)[C@]1([C@@H](O)[C@@H]1C=CCCC1)NC(=O)[C@H]2CCCl`, the Potency was 0.833 µM (active).
On to `COCC1(CO)C(=O)C2CCN1CC2` (stereo not given), for which the “activity change, negative = cytotoxicity” value was -17.3%.
Take `C=CCC1=C(C)C(OC(=O)C2C(C=C(C)C)C2(C)C)CC1=O` (stereo not given): the “activity change, negative = cytotoxicity” value is -3.95% [at 92.7 µM].
Still for that read-out and setting: in the case of `O=S(=O)(O)C(F)(F)C(F)(F)C(F)(F)C(F)(F)F` it was 3.33% [at 92.7 µM]; in that of `CC(C)(O)C(=O)Nc1ccc([N+](=O)[O-])c(C(F)(F)F)c1`, -12.8%; in that of `C[C@]12CCC(=O)C(O)=C1CC[C@@H]1[C@H]3CCC(=O)[C@@]3(C)CC[C@@H]12`, 4.52%.
As for `Nc1ccc(N=Nc2ccccc2)cc1`, the “activity change, negative = cytotoxicity” value is -5.38% [at 92.7 µM].
For the molecule `Cc1cc(O)ccc1Cl`, the “activity change, negative = cytotoxicity” value was 1.65%.
On the same count and under the same terms, in the case of `N#C[C@H](O[C@@H]1O[C@H](CO[C@@H]2O[C@H](CO)[C@H](O)[C@H](O)[C@H]2O)[C@H](O)[C@H](O)[C@H]1O)c1ccccc1` it was -4.92%; in that of `O=S(=O)(CC1CS1)c1ccc(Oc2ccccc2)cc1` (stereo not given), -12.9%.
